# Screening data deposited in PubChem by Broad Institute.
# esBAF inh – inhibitors of esBAF chromatin remodeling in mouse ES cells; Bmi1-luciferase knock-in reporter, 24 h; 100% = twice the neutral-well signal; reporter increase, % at 12.5 µM; 350,000 compounds, 2% hits; AID 602393; in the data active = activation above about 40%; inconclusive = no clear call, values can overlap the other calls;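 note: 0% = median of the plate's neutral control wells and 100% = double that signal; a rise in the Bmi1 reporter signal indicates esBAF inhibition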
# MITF act – increases MITF-driven TRPM1 promoter luciferase signal; SK-MEL-5 TRPM1-promoter luciferase, 24 h; % of positive control, neutral wells = 0; activation, % at 12.5 µM; 300,000 compounds, 0.75% hits;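 active = mean activation of at least 80% with every replicate also reaching 80%; inconclusive = mean reaches 80% but some replicate falls short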;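 note: 0% = neutral control wells and 100% = parthenolide positive control wells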
# PfHsp90 yeast 2 – growth inhibition of yeast expressing Plasmodium Hsp90; 310,000 compounds, 0.32% hits; S. cerevisiae expressing PfHsp90, BacTiter-Glo ATP, 48 h; yeast lacking PDR1 and PDR3 efflux regulators; inhibition, % at 9.4 µM;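 active = every replicate shows inhibition above about 80%, whatever the replicate mean, limit read from the data; inconclusive = mean inhibition reaches the set limit but some replicate falls short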;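 note: 0% = DMSO neutral controls and 100% = 20 µM radicicol positive controls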
# Vif inh – HIV Vif inhibition | HEK293T cells, Vif self-association by quenched fluorescence, imaging, 24 h | inhibition, % at 7.49 µM | 340,000 compounds, 0.35% hits; in the data active = inhibition above about 50%, passing the limit was not always enough; inconclusive = no clear call, values can overlap the other calls; inactive = below about 31%
# Glyco luc inh – N-linked glycosylation inhibition; D54 ERlucT glycosylation luciferase reporter, 24 h; percent of 100 nM tunicamycin response; reporter increase, % at 12.5 µM; 360,000 compounds, 0.23% hits;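 active = mean luciferase reporter signal, scaled so untreated is 0 and the glycosylation-blocking control 100, at or above a set limit in every replicate; inconclusive = mean reaches the limit but not every replicate does; inactive = mean below the limit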;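 note: luciferase carries N-glycosylation sites so blocking glycosylation raises the light; 0% = median of neutral control wells and 100% = median of 100 nM tunicamycin wells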
# Wnt act – activators of Wnt/beta-catenin signaling. activation, % at 9.35 µM. Wnt/beta-catenin reporter cell assay, activator, plate reader. AID 743398. 300,000 compounds, 1.2% hits; in the data active = activation above about 30%, passing the limit was not always enough; inconclusive = no clear call, values can overlap the other calls;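 note: 0% = neutral control wells and 100% = positive control wells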
# * hit, by the source's call; ? = inconclusive; . = no result shown. An excerpt weighted towards active compounds, which were near 3% of everything screened.
SMILES,esBAF inh,MITF act,PfHsp90 yeast 2,Vif inh,Glyco luc inh,Wnt act
CSc1nnc2c(n1)OC(C)N(C(=O)c1ccccc1)c1ccccc1-2 (stereo unspecified),-0.9,.,.,2.2,1.8,.
C=CCn1c(-c2cccs2)nc2ccccc21,21.5,19.2,-4.0,1.6,-0.7,-2.2
O=C(Nc1cccc(C2=NCCN2)c1)Nc1cccc(C2=NCCN2)c1,45.5*,-4.9,-4.7,-10.3,6.8,-4.5
O=C(Nc1ccc(N2CCOCC2)cc1)c1ccc(Br)o1,-70.0,.,-1.8,-4.7,-14.1,22.6
Cc1ccc(-n2c(C)cc(C(=O)COC(=O)c3c(C)noc3C)c2C)cc1,-3.8,50.2,-0.7,-5.0,-5.1,51.1*
O=C(OCc1ccccc1)c1ccc2c(c1)-c1ccccc1C2=O,.,112.7*,-24.0,-2.8,0.9,41.3*
Cc1csc(-c2coc3cc(O)cc(C)c3c2=O)n1,60.2*,9.6,-21.1,-14.4,2.7,22.2
CC(C)C(OC(=O)C1=Cc2ccccc2OC1)C(=O)NCC1CCCO1 (stereo unspecified),-12.7,8.5,11.2,-1.4,0.3,36.1*
O=c1c2ccccc2oc2ccc(NCCCN3CCOCC3)cc12,-5.8,136.8*,1.7,2.9,-5.0,26.3
CCn1c(O)c(/C=C2\C=Nc3ccccc32)sc1=Nc1ccccc1,67.1*,68.5,-6.1,-3.1,-7.6,-0.5
NC(=O)CC(NC(=O)Cc1ccc(Cl)cc1)c1ccc(NCC2CC2)c([N+](=O)[O-])c1 (stereo unspecified),-0.2,43.1,-8.5,.,43.1*,1.9
COc1ccccc1CN1CC(C(=O)NCc2ccc(N3CCCC3=O)cc2)CCC1=O (stereo unspecified),0.7,-2.2,-2.7,-0.8,2.1,-2.4
CCOC(=O)C(C)On1c(-c2ccccc2)nc2ccc([N+](=O)[O-])cc21 (stereo unspecified),.,98.8*,18.5,7.4,3.4,.
Cn1cccc1C(=O)OCC(=O)NCc1ccc2c(c1)OCO2,0.3,4.9,-3.7,1.5,0.9,0.9
CC(C)(C)c1ccc(OCc2ccc(C(=O)N3CCOCC3)o2)cc1,33.8,54.7,-8.5,-4.9,16.6,27.7
CCN(c1ccc(NC(=O)COC(=O)c2cc3ccccc3oc2=O)cc1)C(C)C,8.7,-0.6,-27.6,6.1,-1.8,.
O=C(COC(=O)c1ccc(Br)cc1)NCCc1ccccc1,.,-5.4,15.7,3.9,-0.5,.
COc1ccc(NC(=O)c2cccc(S(=O)(=O)Nc3ccc(Br)cc3)c2)cn1,9.6,-5.6,-14.9,.,-1.8,-0.3
C[C@@H]1CCCCO[C@H](CN(C)S(=O)(=O)c2cn(C)cn2)[C@H](C)CN([C@@H](C)CO)C(=O)c2cc(NC(=O)Nc3ccc4c(c3)OCO4)ccc2O1,4.9,.,.,.,.,.
Cc1ccc(COn2c(-c3ccc(Cl)cc3)nc3ccc([N+](=O)[O-])cc32)cc1,53.7*,102.5*,-2.8,-19.6,4.7,42.4*
C[C@H]1[C@H](c2ccccc2)Oc2cccc(N3CCCC3)c2S(=O)(=O)N1Cc1cccc(F)c1,.,.,.,.,.,-2.4
Cc1ccc(NC(=O)COC(=O)C2=COCCO2)cc1,4.6,-0.3,17.7,-41.7,-0.7,.
COCC(=O)N1CCC(Oc2ccc(C(=O)NCCCC3CCCC3)cc2)CC1,8.5,-7.8,-15.5,-14.5,-6.0,0.1
COc1ccccc1CNC(=O)c1ccc(NC2=NC3CS(=O)(=O)CC3S2)cc1 (stereo unspecified),-6.3,13.3,26.8,22.7,1.7,3.2
CSc1ncccc1C(=O)OCC(=O)c1ccc(Cl)s1,6.5,.,.,-1.8,-2.7,-0.5
SMILES,esBAF inh,MITF act,PfHsp90 yeast 2,Vif inh,Glyco luc inh,Wnt act
O=[N+]([O-])/C=C\c1ccc(N2CCCC2)c(F)c1,2.8,-92.1,105.5*,10.1,5.1,.
Cc1ccc(C2NC(=S)N3C(c4ccc(C)cc4)NC(=S)N23)cc1 (stereo unspecified),61.1*,.,.,6.7,2.2,6.0
CCN(CC)c1ccc(C(=O)Nc2ccccc2)cc1[N+](=O)[O-],.,87.1*,-15.4,-3.6,-1.3,13.0
COc1ccc(-c2cc(C(=O)OCC(=O)NC3CC3)c3ccccc3n2)cc1,19.9,33.5,.,-7.9,1.9,-1.9
Cc1cccc2c(=O)c(C(=O)NCCc3ccccc3)c[nH]c12,52.3*,39.2,-4.7,-3.1,3.4,5.4
CCCCNC(=O)CCC(=O)Nc1ccc2nc(N3CCCCC3)cc(C)c2c1,.,61.8,6.6,-6.5,-0.7,-0.6
CN(CC(O)COCc1cccs1)C1CCCCC1 (stereo unspecified),0.4,-6.7,-1.9,4.3,-0.1,.
c1ccc(CSc2nnc(-c3c[nH]c4ccccc34)o2)cc1,53.4*,64.3,21.9,4.9,0.5,11.1
Cc1ccc(-c2cc(N)n(Cc3ccc(Cl)cc3)n2)cc1,17.0,.,-9.4,-39.6,-4.7,.
Cc1ccc(-n2c([O-])nc(-[n+]3ccccc3)c2C=O)cc1,-2.2,-7.7,-3.4,51.0*,0.4,.
Nc1cc2c(cc1Br)-c1c(C(=O)O)cccc1C2O (stereo unspecified),.,11.1,-5.9,-2.6,35.3*,1.0
Oc1ccc(-c2csc(NCc3ccco3)n2)cc1,48.8*,.,.,-8.2,4.1,-2.1
O=C(CCCc1c[nH]c2ccccc12)NCC1COc2ccccc2O1 (stereo unspecified),.,-1.9,-82.1,-4.3,-1.7,-0.4
Cc1cc(C(=O)Nc2ccc3c(c2)C(=O)N(C)[C@H]2CC[C@@H](CC(=O)N[C@H](C)c4ccccc4)O[C@H]2CO3)no1,7.5,.,.,.,.,.
Cc1csc(NC(=O)c2oc3ccccc3c2C)n1,?,39.5,.,-5.7,-12.6,24.6
O=C(Nc1ccccc1Cl)c1ccc2nccnc2c1,15.7,103.4*,-11.0,-1.4,-2.3,14.4
N=C(N)c1ccc(OCCCCCOc2ccc(C(=N)N)cc2)cc1,-11.0,-8.9,-8.1,26.0,-0.6,-15.0
COc1ccccc1CNC(=O)CN(c1ccc(C)cc1)S(=O)(=O)c1c(C)n[nH]c1C,.,0.1,6.5,6.0,0.6,-2.9
CSc1nccc(N/N=C/c2ccccc2)n1,52.2,97.0*,-19.3,1.1,-4.1,37.1*
COc1ccc(/C=C/C2=Nc3ccccc3NC(C)(C)C2)cc1OC,43.7*,?,8.5,0.8,1.6,39.9*
COC(=O)CSc1nc(C2CC2)cc(C(F)(F)F)c1C#N,-4.7,7.9,-15.8,79.0*,-2.7,-5.9
Cc1ccc(S(=O)(=O)N=C2SCCCS2)cc1,-9.4,-9.6,-17.9,19.0,8.1,.
